In the library only some 4% were active in any assay of this set; here they are far more common.
ERAP1 inh – inhibitors of human ERAP1 aminopeptidase; inhibition, % at 10.7 µM; AID 652197; Q9NZ08; 0.15% of 340,000 active; recombinant ERAP1, Leu-AMC fluorescence, 60 min;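 active means mean replicate inhibition of at least 30%, or all replicates individually reaching that 30% level; inactive means mean below 30% and not every replicate reaching it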;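 further: 0% = neutral control wells and 100% = L-leucinethiol positive control wells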
Target sequence (Q9NZ08 whole entry, looked up): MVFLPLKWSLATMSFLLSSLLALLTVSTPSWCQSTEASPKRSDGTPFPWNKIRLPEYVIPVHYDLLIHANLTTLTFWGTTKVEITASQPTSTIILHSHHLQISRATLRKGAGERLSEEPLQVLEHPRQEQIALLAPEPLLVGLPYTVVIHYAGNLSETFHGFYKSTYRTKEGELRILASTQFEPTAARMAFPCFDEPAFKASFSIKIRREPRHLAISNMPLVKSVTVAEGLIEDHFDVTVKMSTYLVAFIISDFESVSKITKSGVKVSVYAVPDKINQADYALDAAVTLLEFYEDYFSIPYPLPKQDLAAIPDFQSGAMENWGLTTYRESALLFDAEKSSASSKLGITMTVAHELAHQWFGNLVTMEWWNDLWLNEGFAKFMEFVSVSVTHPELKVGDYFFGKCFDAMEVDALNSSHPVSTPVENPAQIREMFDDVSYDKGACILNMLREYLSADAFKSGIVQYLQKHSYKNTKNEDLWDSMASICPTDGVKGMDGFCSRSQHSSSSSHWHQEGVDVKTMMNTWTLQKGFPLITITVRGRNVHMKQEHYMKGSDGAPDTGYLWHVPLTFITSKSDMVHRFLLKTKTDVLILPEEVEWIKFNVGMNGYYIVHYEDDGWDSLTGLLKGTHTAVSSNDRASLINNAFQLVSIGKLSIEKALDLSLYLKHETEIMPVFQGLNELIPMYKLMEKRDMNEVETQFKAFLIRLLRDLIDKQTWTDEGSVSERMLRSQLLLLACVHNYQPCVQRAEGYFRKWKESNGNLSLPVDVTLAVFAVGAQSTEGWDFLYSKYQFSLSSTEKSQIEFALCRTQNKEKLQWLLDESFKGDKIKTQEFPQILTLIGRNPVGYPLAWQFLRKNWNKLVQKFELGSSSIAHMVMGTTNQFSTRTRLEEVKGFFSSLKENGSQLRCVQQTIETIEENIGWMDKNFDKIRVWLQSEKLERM
FGF22 binding – FGF22 (human) thermal shift binding; AID 651658; recombinant FGF22 thermal shift, SYPRO orange fluorescence; percent of sucrose octasulfate shift, DMSO zero; 1.5% of 340,000 active; activity (Tm shift, normalised), % at 9.99 µM;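 active means mean Tm shift, scaled 0 neutral to 100 positive control, at about 1.3% or above, every replicate too, limit read from the data; inconclusive means no clear call, values can overlap the other calls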
RAD52 inh – RAD52 (human) annealing inhibition; P43351; recombinant RAD52 DNA annealing, FRET fluorescence; inhibition, % at 18.7 µM; 0.46% of 360,000 active; AID 651710;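 active means every replicate showing at least 50% inhibition; inconclusive means mean inhibition at least 50% but not in every replicate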
DENV2 CPE rescue – protects cells from dengue virus 2 cytopathic effect | DENV2-infected cells, cytopathic effect rescue, plate reader | CPE inhibition, % at 9.99 µM | 1.7% of 350,000 active; in the data active means CPE inhibition above about 20%, passing the limit was not always enough; inconclusive means no clear call, values can overlap the other calls; tested in BHK-21 cells;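 further: 0% = median of neutral control wells and 100% = median of positive control wells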
MLL AF4-AF9 inh – blocks AF4 peptide binding to human AF9. P42568. AlphaScreen, biotin-AF4 peptide binding to FLAG-AF9. inhibition, % at 10 µM. 0.47% of 350,000 active. AID 651704;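 active means every replicate reaching a set inhibition limit, whatever the replicate mean, cut at about 25% in these data; inconclusive means mean inhibition reaches that limit but some replicates miss it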;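 further: 0% = plate neutral control median and 100% = total signal loss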
Active calls of the source: *; ? = inconclusive; / = not tested or not shown; ! = not confirmed by another sample.

SMILES | ERAP1 inh | FGF22 binding | RAD52 inh | DENV2 CPE rescue | MLL AF4-AF9 inh
COc1ccccc1-c1c(C)nn2c(N3CCN(Cc4ccccc4)CC3)cc(C)nc12 | 9 | 0 | 1 | 55* | 3
O=C(c1cc2cc(Br)ccc2s1)N1CCOCC1 | 5 | 43* | 16 | 0 | 0
COc1cc(CN2C[C@@H]3N[C@H](C2)C3c2ccc(-c3cccc(OC)c3)cc2)cc(OC)c1 (stereo partly drawn) | 0 | / | 59* | 1 | 26*!
O=C(c1ccccc1)N1CC[C@@H]2[C@H]1c1cc(C#CC3CCCCC3)ccc1N[C@@H]2CO | 3 | / | -18 | 52* | 3
CN(CC(=O)Nc1cccc(F)c1)C(=O)CCc1nc2ccccc2c(=O)[nH]1 | 49* | 0 | -20 | 3 | -2
COc1cc(CCCN2C(=S)NC[C@@H]2Cc2ccccc2)cc(OC)c1OC | -3 | 0 | -3 | -12 | 2
CC(C)NC(=O)N(C)C[C@H]1OCCCC[C@H](C)Oc2ccc(NC(=O)CCC(F)(F)F)cc2C(=O)N([C@H](C)CO)C[C@@H]1C | 2 | 0 | 11 | 1 | 0
COc1ccc(-c2c(C)nn3c(N4CCN(Cc5ccccc5)CC4)cc(C)nc23)cc1OC | 1 | 0 | -63 | -7 | 15
Cc1ccc(S(=O)(=O)N(C)C[C@H]2Oc3ccc(NC(=O)Nc4ccc(C(F)(F)F)cc4)cc3CC(=O)N([C@H](C)CO)C[C@H]2C)cc1 | 1 | 1 | 23 | 2 | -3
CCCNC(=O)N(C)C[C@@H]1Oc2ncc(-c3ccncc3)cc2C(=O)N([C@H](C)CO)C[C@@H]1C | 33*! | 0 | -12 | ? | -3
COc1ccc(N(CC(=O)Nc2c(C)cccc2C)S(=O)(=O)c2ccccc2[N+](=O)[O-])c(OC)c1 | 2 | 43* | -8 | -2 | -12
CCc1sc(N2[C@H](C#N)[C@H](c3ccccc3-c3ccccc3)[C@H]2CO)nc1C | 1 | 0 | -7 | 76* | -1
CC(C)C[C@@H](COCc1ccc(Cl)cc1)N1CCN(C(=O)c2ccc(C(F)(F)F)cc2)CCC1=O | / | -1 | -11 | -5 | -3
CCCC(=O)N1CC2(C1)CN(Cc1ccc(Cl)cc1)[C@H](CO)c1[nH]c3cc(OC)ccc3c12 | 0 | 0 | -1 | -12 | 1
CN(C)c1ccc(C(C(=O)NCC2CCCO2)N(C(=O)c2snc(C(N)=O)c2N)c2ccccc2)cc1 (stereo not drawn) | 4 | 42 | 8 | 9 | -1
CN(C)CCNS(=O)(=O)c1ccc(N2CCN(c3ccc(F)cc3)CC2)c([N+](=O)[O-])c1 | 8 | 0 | 12 | / | 28*
COc1ccc2[nH]c(=O)c(C(c3nnnn3CC3CCCO3)N3CCCCC3)cc2c1 (stereo not drawn) | -1 | 43* | -6 | 1 | -1
Cc1ccc(NC(=O)CCCSc2nc3ccccc3[nH]2)cc1 | 1 | 0 | -29 | -4 | -1
O=C(c1ccccc1)N1CCCc2ccccc21 | 6 | / | -6 | / | /
Cc1ccccc1-c1ccc(C2[C@@H]3CN(C(=O)C4CC4)C[C@H]2N3)cc1 (stereo partly drawn) | -4 | / | 84*! | 27*! | -13
CCS(=O)(=O)N1CC2(C1)[C@@H](c1ccccc1)[C@H](CO)N2Cc1ccccn1 | -6 | 0 | -28 | 22* | -2
CCOC(=O)/C(C#N)=C1/C=C(C)c2ccccc2N1 | -12 | 43* | -65 | 3 | -9
O=C(NC[C@@H]1[C@@H](c2ccccc2)[C@@H](CO)N1CC1CCCC1)c1cccnc1 | / | / | / | 39* | /
CO[C@@H]1CN(C)C(=O)c2ccc(NC(=O)NC(C)C)cc2OC[C@@H](C)N(C(=O)C2CCC2)C[C@H]1C | 1 | 0 | 6 | -7 | -3
CC(C)(C)OC(=O)NCc1ccc(CNC(=O)c2[nH]cnc2C(=O)N[C@@H](Cc2ccccc2)C(=O)OC(C)(C)C)cc1 | / | 12* | 2 | 7 | 2
C[C@@H]1CN([C@H](C)CO)C(=O)CCCn2cc(nn2)CO[C@@H]1CN(C)C(=O)Nc1ccc(N2CCN(C)CC2)cc1 | 0 | 0 | 3 | -1 | 2
CCCn1c(SCC(=O)Nc2cc(Cl)ccc2Cl)n[nH]c1=O | 3 | 43* | -7 | -5 | 0

Assay outcomes as filed in PubChem BioAssay.
